Laboratory results reported in paper PMC12820563, “FoxP3 forms a head-to-head dimer in vivo and stabilizes its multimerization on adjacent microsatellites”.
Over roughly 16,000 sequences, “rpm ratio (pull-down/input)” has its median near 0.5; the highest 2% begin near 5.5. Many of the other results were omitted from the sample, so the highest values are more common in it than they were.

target: T1, MBP-FoxP3dN (Mus musculus, UniProt Q99JB6 188-423); test: PD-seq (MBP pull-down with sequencing); 20 mM Tris-HCl pH 7.5, 100 mM NaCl, 1.5 mM MgCl2, 0.4 uM protein, 0.1 uM dsDNA library, 30 min, room temperature, amylose pull-down; high values mean tight binding; conditions: protein: recombinant; tags: His6-MBP; chain copies: 2; dsDNA, one strand shown
T1 sequence: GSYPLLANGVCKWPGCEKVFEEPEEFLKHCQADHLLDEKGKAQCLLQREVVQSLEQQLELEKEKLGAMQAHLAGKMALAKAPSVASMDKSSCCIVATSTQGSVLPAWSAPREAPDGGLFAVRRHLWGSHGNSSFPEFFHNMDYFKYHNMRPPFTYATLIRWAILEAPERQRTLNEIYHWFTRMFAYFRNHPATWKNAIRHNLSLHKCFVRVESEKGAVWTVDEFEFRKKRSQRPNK
How it was run: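 His6-MBP-tagged mouse FoxP3 or FoxP1 fragment lacking the N-terminus, expressed in E. coli, was mixed at 0.4 µM with 0.1 µM Klenow-filled double-stranded degenerate DNA library. Incubation was 30 min at room temperature in Tris pH 7.5 buffer with NaCl and MgCl2. Complexes were caught on amylose resin and washed three times; DNA was released with proteinase K, PCR-barcoded and Illumina-sequenced. Binding is reads-per-million enrichment, pull-down over input, with replicates pooled.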

Sequence | binding signal
GATGATTGTTCTCCCAGCTGATGAATTCCGCAATTCGAGTAAACAAATTTTCCTAATCTTTCTGTTCAAGCGCCATCTAC | 4.91 RPM ratio (pull-down/input)
GATGATTGTTCTCCCAGCTGATGAATTACGCCTCTCGAGTAAACAAATTTTCCTAATCTTTCTGTTCAAGCGCCATCTAC | 5.99 RPM ratio (pull-down/input)
GATGATTGTTCTCCCAGCTGATGAATTGATAATCTCGAGTAAACAAATTTTCCTAATCTTTCTGTTCAAGCGCCATCTAC | 0.411 RPM ratio (pull-down/input)
GATGATTGTTCTCCCAGCTGATGAATTTTTTTTTTCGAGTAAACAAATTTTCCTAATCTTTCTGTTCAAGCGCCATCTAC | 0.217 RPM ratio (pull-down/input)
GATGATTGTTCTCCCAGCTGATGAATTGGTTAACTCGAGTAAACAAATTTTCCTAATCTTTCTGTTCAAGCGCCATCTAC | 0.469 RPM ratio (pull-down/input)
GATGATTGTTCTCCCAGCTGATGAATTCTCTACTTCGAGTAAACAAATTTTCCTAATCTTTCTGTTCAAGCGCCATCTAC | 0.233 RPM ratio (pull-down/input)
GATGATTGTTCTCCCAGCTGATGAATTTCTAATTTCGAGTAAACAAATTTTCCTAATCTTTCTGTTCAAGCGCCATCTAC | 0.301 RPM ratio (pull-down/input)
GATGATTGTTCTCCCAGCTGATGAATTTTTGCCTTCGAGTAAACAAATTTTCCTAATCTTTCTGTTCAAGCGCCATCTAC | 2.86 RPM ratio (pull-down/input)
GATGATTGTTCTCCCAGCTGATGAATTGCAGCAATCGAGTAAACAAATTTTCCTAATCTTTCTGTTCAAGCGCCATCTAC | 2.72 RPM ratio (pull-down/input)
GATGATTGTTCTCCCAGCTGATGAATTGTGCCTCTCGAGTAAACAAATTTTCCTAATCTTTCTGTTCAAGCGCCATCTAC | 6.79 RPM ratio (pull-down/input)
GATGATTGTTCTCCCAGCTGATGAATTTCGCAGCTCGAGTAAACAAATTTTCCTAATCTTTCTGTTCAAGCGCCATCTAC | 2.01 RPM ratio (pull-down/input)
GATGATTGTTCTCCCAGCTGATGAATTGTAAACGTCGAGTAAACAAATTTTCCTAATCTTTCTGTTCAAGCGCCATCTAC | 0.874 RPM ratio (pull-down/input)
GATGATTGTTCTCCCAGCTGATGAATTGAATCCTTCGAGTAAACAAATTTTCCTAATCTTTCTGTTCAAGCGCCATCTAC | 0.33 RPM ratio (pull-down/input)
GATGATTGTTCTCCCAGCTGATGAATTGCATCCTTCGAGTAAACAAATTTTCCTAATCTTTCTGTTCAAGCGCCATCTAC | 5.53 RPM ratio (pull-down/input)
GATGATTGTTCTCCCAGCTGATGAATTCCAGCATTCGAGTAAACAAATTTTCCTAATCTTTCTGTTCAAGCGCCATCTAC | 4.11 RPM ratio (pull-down/input)
GATGATTGTTCTCCCAGCTGATGAATTATTCGCATCGAGTAAACAAATTTTCCTAATCTTTCTGTTCAAGCGCCATCTAC | 1.12 RPM ratio (pull-down/input)
GATGATTGTTCTCCCAGCTGATGAATTTTGTATTTCGAGTAAACAAATTTTCCTAATCTTTCTGTTCAAGCGCCATCTAC | 5.33 RPM ratio (pull-down/input)

Sequence | binding signal
GATGATTGTTCTCCCAGCTGATGAATTGATCAAGTCGAGTAAACAAATTTTCCTAATCTTTCTGTTCAAGCGCCATCTAC | 0.245 RPM ratio (pull-down/input)
GATGATTGTTCTCCCAGCTGATGAATTGTCAGAGTCGAGTAAACAAATTTTCCTAATCTTTCTGTTCAAGCGCCATCTAC | 0.234 RPM ratio (pull-down/input)
GATGATTGTTCTCCCAGCTGATGAATTATATCTGTCGAGTAAACAAATTTTCCTAATCTTTCTGTTCAAGCGCCATCTAC | 0.544 RPM ratio (pull-down/input)
GATGATTGTTCTCCCAGCTGATGAATTCTGTTGGTCGAGTAAACAAATTTTCCTAATCTTTCTGTTCAAGCGCCATCTAC | 5.56 RPM ratio (pull-down/input)
GATGATTGTTCTCCCAGCTGATGAATTCGCATTATCGAGTAAACAAATTTTCCTAATCTTTCTGTTCAAGCGCCATCTAC | 3.53 RPM ratio (pull-down/input)
GATGATTGTTCTCCCAGCTGATGAATTGCTGCATTCGAGTAAACAAATTTTCCTAATCTTTCTGTTCAAGCGCCATCTAC | 6.8 RPM ratio (pull-down/input)
GATGATTGTTCTCCCAGCTGATGAATTGGGTGAGTCGAGTAAACAAATTTTCCTAATCTTTCTGTTCAAGCGCCATCTAC | 0.443 RPM ratio (pull-down/input)
GATGATTGTTCTCCCAGCTGATGAATTGTATATTTCGAGTAAACAAATTTTCCTAATCTTTCTGTTCAAGCGCCATCTAC | 3.17 RPM ratio (pull-down/input)
GATGATTGTTCTCCCAGCTGATGAATTCGATGCATCGAGTAAACAAATTTTCCTAATCTTTCTGTTCAAGCGCCATCTAC | 1.84 RPM ratio (pull-down/input)
GATGATTGTTCTCCCAGCTGATGAATTTCGCTTGTCGAGTAAACAAATTTTCCTAATCTTTCTGTTCAAGCGCCATCTAC | 3.29 RPM ratio (pull-down/input)
GATGATTGTTCTCCCAGCTGATGAATTCGTTGCATCGAGTAAACAAATTTTCCTAATCTTTCTGTTCAAGCGCCATCTAC | 2.22 RPM ratio (pull-down/input)
GATGATTGTTCTCCCAGCTGATGAATTGCGCCTCTCGAGTAAACAAATTTTCCTAATCTTTCTGTTCAAGCGCCATCTAC | 7.17 RPM ratio (pull-down/input)
GATGATTGTTCTCCCAGCTGATGAATTTGTTGCATCGAGTAAACAAATTTTCCTAATCTTTCTGTTCAAGCGCCATCTAC | 7.07 RPM ratio (pull-down/input)
GATGATTGTTCTCCCAGCTGATGAATTTGTTATCTCGAGTAAACAAATTTTCCTAATCTTTCTGTTCAAGCGCCATCTAC | 7.03 RPM ratio (pull-down/input)
GATGATTGTTCTCCCAGCTGATGAATTTTATTACTCGAGTAAACAAATTTTCCTAATCTTTCTGTTCAAGCGCCATCTAC | 1.04 RPM ratio (pull-down/input)
GATGATTGTTCTCCCAGCTGATGAATTTCCATTTTCGAGTAAACAAATTTTCCTAATCTTTCTGTTCAAGCGCCATCTAC | 0.295 RPM ratio (pull-down/input)
GATGATTGTTCTCCCAGCTGATGAATTCCCTCATTCGAGTAAACAAATTTTCCTAATCTTTCTGTTCAAGCGCCATCTAC | 0.325 RPM ratio (pull-down/input)
